Experimental findings from PubChem BioAssay (NCATS) are described below.

Each structure is given as a SMILES string. Results filed as inconclusive are left out. Entries that show only a call come without a potency. The source made the active and inactive calls. The call rests on the fitted dose curve; in most records, active means well fitted inhibition curve with a large enough effect; inconclusive means small, poorly fitted or top-dose-only effect; inactive means flat fitted curve, though single readings scatter.

Chain of Calcium and integrin-binding protein 1 (Homo sapiens) (Q99828 whole entry, looked up): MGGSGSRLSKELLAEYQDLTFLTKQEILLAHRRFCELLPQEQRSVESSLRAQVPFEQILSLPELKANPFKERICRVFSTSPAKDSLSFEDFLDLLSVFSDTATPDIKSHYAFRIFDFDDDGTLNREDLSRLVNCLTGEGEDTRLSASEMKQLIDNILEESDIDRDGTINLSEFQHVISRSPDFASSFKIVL

In the assay the target is Calcium and integrin-binding protein 1 (Homo sapiens) (UniProt Q99828). The assay is described as follows: Primary qHTS for Identification of Calcium Integrin Binding Protein 1 (CIB1) Competitor (AID 1508620). Further: top concentration of the series differs between compounds. As to conditions: CIB1-GST / FITC-alphaIIb peptide fluorescence polarization; series mostly up to 114 µM. The gist of the method:
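Fluorescence polarization competition: GST-tagged CIB1 (1 uM final) preincubated with compound 15 min at room temperature, then FITC-labelled alphaIIb peptide (100 nM final) added. After 15 min at room temperature, polarization read at Ex 480/Em 540.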
(In qHTS, concentration-response curves come from the screen itself.)
As for `FC(F)(F)c1ccccc1-c1nc(NCc2ccc(-c3ccc4c(c3)OCO4)cc2)c2ccccc2n1`, the Potency entry was “inactive”.

Take `O=C(Nc1ccc(Cl)c(Cl)c1)N1CCN(c2ccncc2)CC1`: the Potency result was “inactive”.

Take `COc1ccc([S+](=O)([O-])N2CCN([S+](=O)([O-])c3ccc4c(c3)OCCO4)CC2)c(OC)c1`: the Potency entry was “inactive”.

On to `COc1ccc(C2Nc3ccccc3C(=O)N2Cc2cccc3ccccc23)cc1COc1ccc(NC(C)=O)cc1` (stereo not given), for which the Potency result is “inactive”.

Take `Cc1ccc(-c2nccc(=O)n2CC(=O)N(C)C(C)c2ccco2)cc1` (stereo not given): the Potency entry is “inactive”.

Regarding `Cc1cc2c(s1)c1cnn(Cc3ccc(C)c(F)c3F)c(=O)c1n2C`, the Potency result is “inactive”.

Turning to `Fc1ccc(-c2ccc(CNc3nc(-c4ccccc4C(F)(F)F)nc4ccccc34)cc2)cc1`, the Potency result was “inactive”.

Take `Cc1ccccc1C(=O)N1CCc2cc(-c3nc(NC(=O)CC4CCCCC4)sc3C)ccc21`: the Potency result is “inactive”.

As for `COc1ccc(C2Nc3ccccc3C(=O)N2Cc2cccc(Cl)c2)cc1COc1ccc(NC(C)=O)cc1` (stereo not given), the Potency result is “inactive”.

In the case of `c1cc2c(cc1CNc1ccc(N3CCOCC3)cc1)OCO2`, the Potency entry was “inactive”.

For the compound `O=C(c1ccccc1O)N(Cc1ccccc1)Cc1cccs1`, the Potency result is “inactive”.

Turning to `O=C(Nc1ccc(-c2ccccc2)cc1)Nc1nnc(-c2ccncc2)s1`, the Potency result is “inactive”.

In the case of `Cc1cc2c(s1)c1cnn(Cc3ccc(Cl)cc3)c(=O)c1n2C`, the Potency result is “inactive”.

As to `O=C(O)c1cccc(-c2cccc(-c3nn4c(=O)cc(N5CCNCC5)nc4s3)c2)c1`, the Potency result is “inactive”.

On to `COc1cc(Cl)c(C)cc1NC(=O)C(OC(=O)CNC(=O)c1ccccc1)c1ccccc1` (stereo not given), for which the Potency entry is “inactive”.

Consider `N#Cc1cccc(CSc2nc3ncc(Br)cc3[nH]2)c1`, for which the Potency entry is “inactive”.

On to `O=C(O)CN1C(=O)N/C(=C\c2cccn2-c2ccc(P(=O)(O)O)cc2)C1=O`, for which the Potency result was “inactive”.

As to `O=C(CSc1nnc(-c2cccc(S(=O)(=O)N3CCCC3)c2)n1-c1ccccc1)Nc1ccc(F)cc1`, the Potency entry is “inactive”.

For the compound `COC(=O)c1ccc(Nc2nc(-c3ccncc3)nc3ccccc23)cc1OC`, the Potency result was “inactive”.

`C(=Nc1cccnc1)c1cccs1`: the Potency entry is “inactive”.

On to `CC(=O)Nc1sc2c(c1-c1nc3ccccc3s1)CC(C)NC2` (stereo not given), for which the Potency result was “inactive”.

Consider `COc1cccc(CNc2ccc(S(=O)(=O)Nc3ccc(N4CCNCC4)cc3)cc2)c1O`, for which the Potency entry was “inactive”.

In the case of `COc1cccc(C2c3c(ncn(-c4ccc(-c5ccccc5)cc4)c3=N)Oc3ccc4ccccc4c32)c1` (stereo not given), the Potency entry was “inactive”.

Consider `CC(=O)NC(c1ccco1)c1cc(Br)c2cccnc2c1O` (stereo not given), for which the Potency entry was “inactive”.

For `CN1CCOc2cc(S(=O)(=O)N3CCN(S(=O)(=O)c4c(F)cccc4F)CC3)cnc21`, the Potency entry was “inactive”.

On to `Cc1c(P(=S)(c2ccccc2)c2ccccc2)[n+]2ccccc2n1CCCc1ccccc1`, for which the Potency result was “inactive”.

With `S=P(c1ccccc1)(c1ccccc1)c1c[n+](C/C=C/c2ccccc2)c2ccccn12`, the Potency result was “inactive”.

For `Cc1ccc(CNc2ncnc3ccc(-c4ccc(C(=O)N(C)C)o4)cc23)o1`, the Potency entry is “inactive”.

Take `FC(F)(F)c1cnc(N2CCN(C(=S)Nc3cc(Cl)ccn3)CC2)c(Cl)c1`: the Potency result was “inactive”.

`Cc1cc(C)nc(NC(=S)N2CCN(c3cccc(S(C)=O)c3)CC2)c1` (stereo not given): the Potency result is “inactive”.

Consider `Cn1nnnc1Sc1ncnc2scc(-c3ccccc3C#N)c12`, for which the Potency entry was “inactive”.

In the case of `Cc1cc(C)nc(NC(=S)N2CCN(c3ccc(Cl)c(Cl)c3Cl)CC2)c1`, the Potency result was “inactive”.

Take `CC(=O)N1CCN(c2ccc(NCc3cccc(C)c3)cc2)CC1`: the Potency entry was “inactive”.

As for `Cc1ccc(-n2c(=O)ccc(=O)n2CC(=O)NCCc2ccccc2)cc1`, the Potency result is “inactive”.

`c1ccc(CNc2nc(-c3cccs3)nc3ccccc23)cc1`: the Potency entry was “inactive”.

With `O=C(Nc1ccc(-c2nc3ccccc3[nH]2)cc1)c1ccc2c(c1)OCCO2`, the Potency entry was “inactive”.

On to `O=S(=O)(Nc1ccc2ccccc2c1)c1ccc(NCc2cccc(Cl)c2O)cc1`, for which the Potency entry is “inactive”.

Take `Cc1cc(NS(=O)(=O)c2ccc(NC(=O)Cc3ccc(Cl)cc3Cl)cc2)no1`: the Potency entry was “inactive”.

Turning to `CC(C)(C)OC(=O)N1CCN(c2ccc(NCc3ccnc(-c4ccc(C#N)cc4)n3)cc2)CC1`, the Potency result is “inactive”.

As to `O=C(N1CCc2ccc(S(=O)(=O)N3CCN(S(=O)(=O)c4ccc5c(c4)OCCO5)CC3)cc2C1)C(F)(F)F`, the Potency entry was “inactive”.
